Assay outcomes (PubChem)
CHT block = inhibits the human high affinity choline transporter | Q9GZV3 | CHT-expressing cells, membrane potential dye, choline response; active compounds read low | B-score at 10 µM | 310,000 compounds, 0.86% hits;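 active = B-score over 3 SD under the library average, and starting fluorescence ratio not unusually high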;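 also: choline stimulus applied at its EC90 after an EC20 pre-addition; B-score computed on integrated fluorescence ratio after choline addition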
ANO1 block = mouse TMEM16A channel inhibition, primary screen | Q8BHY3 | normalized B-score (activity score, 25-100; higher = stronger inhibition) at 10 µM | HEK293 TMEM16A/YFP iodide influx fluorescence, ionomycin | 310,000 compounds, 1.2% hits;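 active = ratio plate-corrected score three or more library SD toward inhibition, starting fluorescence score within five deviations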;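 also: score derived from kinetic fluorescence span divided by baseline fluorescence per well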
Target sequence (Q8BHY3 whole entry, looked up): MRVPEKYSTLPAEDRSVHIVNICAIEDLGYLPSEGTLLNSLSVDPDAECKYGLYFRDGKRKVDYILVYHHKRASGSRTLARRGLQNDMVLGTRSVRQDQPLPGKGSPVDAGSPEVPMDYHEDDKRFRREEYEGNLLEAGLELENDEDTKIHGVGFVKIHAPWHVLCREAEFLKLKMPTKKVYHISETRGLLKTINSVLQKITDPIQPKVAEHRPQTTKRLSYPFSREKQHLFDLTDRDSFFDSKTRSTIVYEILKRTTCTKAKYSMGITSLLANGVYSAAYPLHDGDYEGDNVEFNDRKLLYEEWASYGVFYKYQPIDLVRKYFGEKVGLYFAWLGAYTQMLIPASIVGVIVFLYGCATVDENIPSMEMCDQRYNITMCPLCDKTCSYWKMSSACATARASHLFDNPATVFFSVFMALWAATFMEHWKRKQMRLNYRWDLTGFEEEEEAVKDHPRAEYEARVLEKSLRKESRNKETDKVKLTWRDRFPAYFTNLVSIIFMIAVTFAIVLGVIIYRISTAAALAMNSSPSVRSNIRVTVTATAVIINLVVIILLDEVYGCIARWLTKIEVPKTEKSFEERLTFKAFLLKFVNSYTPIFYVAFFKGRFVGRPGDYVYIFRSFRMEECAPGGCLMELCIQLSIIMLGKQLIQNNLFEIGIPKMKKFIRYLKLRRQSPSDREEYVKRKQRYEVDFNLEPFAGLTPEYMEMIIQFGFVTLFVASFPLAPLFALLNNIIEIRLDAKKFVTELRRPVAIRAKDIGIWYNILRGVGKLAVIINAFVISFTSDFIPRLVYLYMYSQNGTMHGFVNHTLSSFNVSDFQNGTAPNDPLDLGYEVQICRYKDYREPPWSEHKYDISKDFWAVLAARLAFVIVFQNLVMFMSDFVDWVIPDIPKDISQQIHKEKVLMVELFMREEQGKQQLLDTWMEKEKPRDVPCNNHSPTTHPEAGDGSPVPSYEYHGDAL
PHOSPHO1 inh = blocks human PHOSPHO1 phosphatase activity; 290,000 compounds, 1.1% hits; inhibition, % at 13.3 µM; AID 1565; Q8TCT1; recombinant PHOSPHO1, absorbance phosphatase assay; in the data active = inhibition above about 60%
HDAC3 inhib = human HDAC3 inhibition; O15379; recombinant HDAC3, fluorogenic peptide/trypsin coupled, fluorescence; inhibition, % at 8.3 µM; 320,000 compounds, 0.15% hits; in the data active = inhibition above about 26%, passing the limit was not always enough
ANO1 activ = activators or potentiators of mouse TMEM16A chloride channel; Q8BHY3; HEK293 TMEM16A/YFP-H148Q/I152L, iodide quench fluorescence; active compounds read low; B-score at 10 µM; 340,000 compounds, 0.3% hits; AID 623877;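 active = fluorescence-ratio B-score plate-corrected deviation score at least 3 library SD below zero, with starting fluorescence score within 5 deviations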;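 also: channel opened by trigger with iodide after compound preincubation; score built on the fluorescence ratio of max minus min over baseline; more negative score means more quench and so TMEM16A activation or potentiation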
CHT allo act = allosteric activators of human choline transporter CHT; Q9GZV3; CHT-expressing cells, membrane potential dye, choline EC20; active compounds read high; LV-AA mutant CHT in HEK293 cells; B-score at 10 µM; 310,000 compounds, 0.49% hits;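 active = initial fluorescence not abnormally high and integrated response B-score, plate-corrected, over 3 SD above library mean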
CHT block conf = human CHT inhibition, confirmatory screen; 2,400 compounds, 70% hits; AID 493221; shares compounds with CHT block; CHT-expressing cells, choline membrane potential dye; LV-to-AA substituted CHT, HEK293 cells; CHT activity remaining % of control (active compounds read low), % at 10 µM;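 active = choline transporter activity left, mean of duplicates at 10 µM, below buffer-only control mean minus 3 SD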;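 also: depolarization triggered by choline at its EC90 following an EC20 pre-addition; 0% = hemicholinium-3 full block and 100% = buffer-only control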
HEK293 CHT ctr = activity in parental HEK293 cells lacking CHT; membrane potential dye, choline response; active = decrease or increase beyond buffer ±3SD; shares compounds with CHT block; 2,400 compounds, 4% hits; membrane potential ratio readout (active if shifted either direction beyond buffer ±3SD; no single direction) at 10 µM;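 also: parental cells lack the transporter so any hit is non-specific; ratio is peak minus trough fluorescence over baseline after EC90 choline challenge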
* = called active by the depositor; i = inactive; ? = inconclusive; · = no result given. In the library only some 3.2% were active in any assay of this set; here they are far more common.

SMILES	CHT block	ANO1 block	PHOSPHO1 inh	HDAC3 inhib	ANO1 activ	CHT allo act	CHT block conf	HEK293 CHT ctr
Cc1nn(C(C)C)c(C)c1[C@@H]1C[C@H]2CN(Cc3cccc(Cl)c3)C(=O)[C@]23CCCN13	i	i	27	1	i	i	·	·
CSc1ccc(-c2sc(Nc3cccc4ccccc34)n[n+]2-c2ccccc2)cc1	i	i	20	7	i	i	·	·
O=C(COC(=O)c1ccccc1Oc1ccccc1)NCc1ccco1	-5.4*	i	6	?	i	i	i	i
CC(C)CC(=O)Nc1ccc(C(=O)COc2ccc(-c3nnco3)cc2)cc1	i	i	1	5	i	i	·	·
CCCn1c2ccccc2c2cnn(CC(=O)OC)c(=O)c21	-5.8*	i	23	3	i	i	24%*	i
COc1ccc(Br)cc1C(=O)NC(=S)Nc1ccc(Cl)c(C(=O)O)c1	i	i	6	9	i	i	58%*	i
CCNc1cc(Cl)nc(SC)n1	-14*	i	24	1	i	i	-6.5%*	i
c1ccc(-c2cn(-c3ccccc3)c3[n+]2CCCS3)cc1	i	i	24	-1	i	i	·	·
C=Cn1cc[n+](CC(=O)c2ccc(Cl)cc2)c1	-6.7*	i	20	0	i	i	48%*	i
CN(C)CCn1c(=S)[nH]c2ccccc2c1=O	-7.9*	i	26	3	i	i	28%*	i
CC(C)Cn1cnc2c(c(-c3ccccc3)c(-c3ccccc3)n2Cc2ccco2)c1=N	i	i	4	2	i	i	·	·
COc1ccc(N(C)C(=O)CN(C)S(=O)(=O)c2ccc3c(c2)c(=O)n(C)c(=O)n3C)c(OC)c1	i	i	20	6	i	i	·	·
COc1ccc(CN=C(Nc2ccccc2)SC2CC(=O)N(C)C2=O)cc1 (stereo not drawn)	-5.5*	i	-6	1	i	i	i	i
Cc1cc(CSc2ccccc2)ccc1NC(=O)c1ccc(CN2CCOCC2)cc1	i	i	20	-3	i	i	·	·
COc1ccc(-n2c(SCc3ccc(C#N)cc3)nnc2-c2ccccn2)cc1	i	i	37	3	i	i	·	·
Cc1cccc(N2CCN(C(=O)CNC(=O)Cc3ccccc3)CC2)c1C	·	·	·	-1	i	·	·	·
COc1cc(C(=O)Nc2scc(-c3ccc(C)cc3)c2C(=O)O)cc(OC)c1OC	-6.6*	i	29	-1	i	i	56%*	i
O=C(NCc1ccccc1)C(c1cccs1)N(C(=O)c1csnn1)C1CC1 (stereo not drawn)	i	i	10	4	i	i	·	·
Cn1c(NC(=O)CCC2CCCCC2)cc(=O)n(C)c1=O	-6.4*	i	5	-4	i	i	i	i
CCOC(=O)c1sc(=S)n(-c2ccccc2)c1N(C(C)=O)C(C)=O	-6.2*	i	-8	3	i	i	65%*	i
CN(C)C(=O)N1CCCC(C(=O)NCc2ccccc2Cl)C1 (stereo not drawn)	i	i	46	3	i	i	·	·
CCCN=C(N)/C(C(=O)OCC)=C(\O)c1ccc(OC)cc1	i	i	32	3	i	i	·	·
O=C(O)c1cccc(S(=O)(=O)Nc2ccc(OCc3ccccc3)cc2)c1	i	i	31	0	i	i	·	·
Cc1cccc(NC(=O)CN(C)S(=O)(=O)c2ccc(-c3ccc(=O)[nH]n3)s2)c1C	-6.3*	i	9	2	i	i	i	i
C=CCSc1nsc(NC(=O)Nc2ccc(F)cc2)n1	-7.8*	100*	25	-4	i	i	i	i
SMILES	CHT block	ANO1 block	PHOSPHO1 inh	HDAC3 inhib	ANO1 activ	CHT allo act	CHT block conf	HEK293 CHT ctr
CN(Cc1ccccc1)c1ncnc2ccc(Br)cc12	i	i	4	4	i	i	·	·
Cc1cccc(OCC(=O)Nc2cc(NC(=O)COc3cccc(C)c3C)cc(C(=O)O)c2)c1C	i	i	·	0	i	i	·	·
Cc1ccc(-c2nnn(CC(=O)N(CCN3CCOCC3)C(C(=O)NC(C)(C)C)c3ccco3)n2)cc1 (stereo not drawn)	-6.2*	i	2	-11	i	i	24%*	-10*
COc1cc(/C=C/C(=O)O)cc(S(=O)(=O)N2CCc3ccccc3C2)c1OC	i	i	53	-3	i	i	·	·
O=C(NC1CCSc2ccccc21)c1ccc([N+](=O)[O-])cc1 (stereo not drawn)	i	i	-14	2	i	i	·	·
O=C(NCCc1ccccc1)c1cc([N+](=O)[O-])ccc1N1CCOCC1	·	·	·	1	i	·	·	·
COCC(C)N1CCC(Oc2cccc(C(=O)NCCc3ccccc3)c2)CC1 (stereo not drawn)	-10*	i	47	-5	i	i	14%*	i
CCOC(=O)c1c(C)c(C(=O)N2CCc3ccccc3C2)c(C)n1CC	-5.8*	i	-7	8	i	i	39%*	i
Cc1ccc2c(Cl)cc(Cl)c(OCC(=O)NCc3ccco3)c2n1	·	·	15	·	·	·	·	·
Cc1nn(-c2nnc(NCc3ccccc3)nn2)c(C)c1Br	-5.3*	i	-7	1	i	i	i	i
O=C(NNC(=S)Nc1ccc(Br)cc1)c1ccccc1Br	-5.6*	i	-98	6	i	i	58%*	i
O=C(NC1CCCCC1)C(c1ccc2ncccc2c1)N(Cc1ccc(F)cc1)C(=O)c1ccc2c(c1)OCCO2 (stereo not drawn)	-7.5*	i	32	1	i	i	65%*	i
Cn1c(C(=O)O)c(C=O)c2ccccc21	-6.7*	i	-2	1	i	i	i	i
